# Source: PubChem (The Scripps Research Institute Molecular Screening Center)
# TEAD-YAP block = TEAD-YAP interaction inhibition | actives 1.4% (n = 640,000) | AID 1259422 | HEK-TIYL cells, TEAD-Gal4/YAP UAS-luciferase luminescence | inhibition, % at 9.12 µM; in the data active = inhibition above about 32%;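 also: 0% = median of test compound wells and 100% = reference inhibitor wells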
# FBW7 activator = activators of human E3 ligase FBW7 | AlphaScreen FBW7–phospho-cyclin E peptide binding, activator screen | AID 1259310 | actives 0.13% (n = 650,000) | normalized activity (activation), % at 26.1 µM; in the data active = normalized activity above about 1.9%;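 also: purified mutant Fbw7 with reduced substrate affinity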
# GPR151 ag = activates the human receptor GPR151; activation, % at 11.2 µM; AID 1508602; actives 1% (n = 650,000); PathHunter beta-arrestin GPR151 cells, luminescence; Q8TDV0; in the data active = activation above about 4.9%;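 also: 0% = median of compound wells and 100% = cells with positive control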
# Target sequence (Q8TDV0 whole entry, looked up): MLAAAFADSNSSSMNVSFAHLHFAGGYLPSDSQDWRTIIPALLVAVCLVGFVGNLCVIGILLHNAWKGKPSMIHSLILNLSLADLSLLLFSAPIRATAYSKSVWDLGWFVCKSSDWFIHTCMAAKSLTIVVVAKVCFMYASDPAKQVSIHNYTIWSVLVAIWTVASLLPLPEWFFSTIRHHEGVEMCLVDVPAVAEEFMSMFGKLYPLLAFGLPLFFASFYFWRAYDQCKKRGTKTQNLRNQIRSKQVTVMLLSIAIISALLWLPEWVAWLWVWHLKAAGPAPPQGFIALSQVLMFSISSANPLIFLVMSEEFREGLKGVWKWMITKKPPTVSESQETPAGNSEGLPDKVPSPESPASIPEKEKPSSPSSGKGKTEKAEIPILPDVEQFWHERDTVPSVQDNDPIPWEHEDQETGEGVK
# MITF primary = inhibitors of human MITF; O75030; AlphaScreen MITF homodimerization, bead proximity signal; inhibition, % at 2.6 µM; actives 0.91% (n = 650,000); AID 1259374; in the data active = inhibition above about 50%;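 also: 0% = vehicle wells with protein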
# GPR151 confirm = confirmation of human GPR151 activators; shares compounds with GPR151 ag; GPR151 PathHunter beta-arrestin cells, luminescence, 90 min; % of EA-reagent control over plate median; activation, % at 11.2 µM; 6,700 tested, under 10 active;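 active = mean percent activation across replicates above the confirmation screen cutoff of 4.91%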
# GPR119 counter = GPR119 activation, counter-screen for GPR151 activators | shares compounds with GPR151 ag | GPR119 PathHunter beta-arrestin cells, luminescence, 90 min; 0 = compound-well median, 100 = enzyme-acceptor control | activation, % at 11.2 µM | actives 0.3% (n = 6,700) | AID 1508611;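 active = mean percent activation in the counterscreen above 29.09%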;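 also: counterscreen on off-target GPR119 to flag nonselective hits from the GPR151 activator screen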
# * = called active by the depositor; . = no result given. Rows were chosen to be rich in hits. Some 3.5% of all compounds tested hit in one or more screens of this group.
SMILES,TEAD-YAP block,FBW7 activator,GPR151 ag,MITF primary,GPR151 confirm,GPR119 counter
CC1=C(C#N)c2nc(N)c(C#N)c(C)c2/C1=C/c1ccc(-c2ccccc2[N+](=O)[O-])o1,-10,0,-1,-16,.,.
COc1cccc(CCNC(=O)c2cc(COc3ccc4ncccc4c3)on2)c1,32,0,5.9*,-5,-1,-17
Cc1cccc(OCC(=O)Nc2ccc(S(=O)(=O)N(C)Cc3ccccc3)cc2)c1,-9,0,5.6*,-7,0,4
COc1ccc(C(=O)N(CN2CCCC2=O)c2ccccc2OC)c(OC)c1,-1,0,0,0,.,.
Cc1nc2ccccc2n1CC(=O)N1CCc2c(nc(N3CCCC3)[nH]c2=O)C1,6,0,17*,12,-1,5
O=C(CSCCc1ccccn1)Nc1ccc(I)cc1,-25,0,5.7*,-14,0,4
O=C(Nc1cc(NC(=O)c2ccccc2)c(C(=O)O)cc1C(=O)O)c1ccccc1,-17,0,-1,-7,.,.
COc1ccc(-n2ccnc2SCC(=O)NC2CCCCC2)c(OC)c1,-3,0,0,-13,.,.
O=C(NCc1nc2ccccc2[nH]1)c1cccc(-c2ccccc2)n1,8,0,7.1*,-3,1,-3
COc1cc(C(=O)Nc2cc(=O)n(C)c(=O)n2C)cc(OC)c1OC,-2,0,5.7*,-5,0,0
N#Cc1cc2c(nc1SC1CC(=O)N(c3ccccc3)C1=O)CCCCC2 (stereo not given),-19,0,-1,0,.,.
CN(C)CCCN1C(=O)C(=O)/C(=C(\O)c2ccccc2)C1c1ccncc1 (stereo not given),-7,0,1,7,.,.
O=C(Nc1ccc([N+](=O)[O-])cc1)/C(=C/c1ccccc1)NC(=O)c1ccccc1,-2,0,7.3*,-6,0,12
Cc1cc(C)cc(-n2cnc3cc(C(=O)NCc4ccc5c(c4)OCO5)ccc32)c1,-3,0,-1,-16,.,.
N#Cc1ccc(Nc2nccc(-c3cncc(N4CCOCC4)c3)n2)cc1,3,0,4,2,.,.
Cc1ccc(OCCN2C(=O)NC(C)(C)C2=O)c(I)c1,9,0,0,14,.,.
COc1ccc2cc(-c3nnc(Nc4ccccc4OC)s3)c(=O)oc2c1,-18,0,0,5,.,.
Cc1ccc(CN2CCN(Cc3cccc4nccnc34)CC2CCO)cc1 (stereo not given),-5,0,6.7*,-1,0,-13
C=CCN(c1ccccc1)S(=O)(=O)c1ccc2[nH]cc(C(=O)NC(C)C)c(=O)c2c1,-3,1,-1,28,.,.
Cc1cnc(Nc2ccc(-n3ccnc3)cc2)nc1NCCN(C(C)C)C(C)C,-1,0,7.0*,-3,0,-1
COc1ccc(CCNC(=O)c2csc(-c3cccc(C(C)=O)c3)n2)cc1,8,0,1,-9,.,.
COc1ccc(C(=O)Nc2ccc3nn(-c4ccc(F)cc4)nc3c2)cc1[N+](=O)[O-],5,0,0,-7,.,.
CC(NC(=O)c1cnc2scc(C(C)(C)C)n2c1=O)c1ccccc1 (stereo not given),4,0,7.4*,-2,1,6
Cc1cc(C)c(S(=O)(=O)Nc2ccc(F)cc2)cc1C,-1,0,0,10,.,.
CCc1ccc(C(=O)N2CCN3C(=O)[C@H](Cc4cnc[nH]4)NC(=O)[C@H]3C2)cc1,2,0,1,-4,.,.
SMILES,TEAD-YAP block,FBW7 activator,GPR151 ag,MITF primary,GPR151 confirm,GPR119 counter
O=C(NCc1cccs1)C(=O)NC1CC1,2,0,0,3,.,.
O=C(CCc1nnc2n(Cc3ccc(F)cc3)c(=O)c3ccccc3n12)Nc1ccccc1,-3,0,-1,4,.,.
CC(C)OCCCNC(=O)CN(c1ccc(OCc2ccccc2)cc1)S(C)(=O)=O,9,0,4,8,.,.
O=C(c1coc(=O)c2ccccc12)N1CCN(c2ccccc2F)CC1,8,0,1,-3,.,.
Cc1ccc(OCCNC(=O)C(=O)NCc2ccco2)cc1,33*,0,6.5*,2,0,-4
COc1ccc(S(=O)(=O)N(C)Cc2ccccc2)cc1C,-3,0,11*,4,0,-6
Cc1ccccc1NC(=S)NCC(c1cccnc1)N1CCOCC1 (stereo not given),-8,0,0,4,.,.
